Test results from PubChem BioAssay (Tox21).
Results filed as inconclusive are left out. Active and inactive are the calls of the source. Unless noted, calls come from the whole dose curve; as a rule, active = well fitted curve in the direction sought with a large enough effect in the repeat runs; inconclusive = weak or mixed curves; inactive = no such curve, though single readings can be large; an effect the other way counts as inactive or inconclusive.

Tests used:
[1] = qHTS assay to identify aromatase inhibitors - cell viability counter screen (AID 743084);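 note: cells stimulated with testosterone during compound exposure; nearly all actives have a fitted effect of over 55% in size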
[2] = qHTS assay to identify small molecule that activate the aryl hydrocarbon receptor (AhR) signaling pathway - cell viability counter screen (AID 743086);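 note: HepG2 liver cells carrying the AhR DRE luciferase reporter; series mostly up to about 70 µM; nearly all actives have a fitted effect of over 45% in size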
Method in brief: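 HepG2-AhR-luc (HG2L7.5c1) cells, 4000/well, were preincubated 5 h at 37C, exposed to compound in qHTS format for 24 hr at 37C, then given CellTiter-Fluor for 30 min; viability was read as fluorescence in the reporter wells.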

[3] = target: Peroxisome proliferator-activated receptor gamma (Homo sapiens) (UniProt P37231); assay: qHTS assay to identify small molecule agonists of the peroxisome proliferator-activated receptor gamma (PPARg) signaling pathway (AID 743094; active = well fitted activation curve with a large enough effect in the signal ratio in the repeat runs, not every such curve was filed as active; the % refers to the signal ratio)
Sequence of Peroxisome proliferator-activated receptor gamma (Homo sapiens) (P37231 whole entry, looked up): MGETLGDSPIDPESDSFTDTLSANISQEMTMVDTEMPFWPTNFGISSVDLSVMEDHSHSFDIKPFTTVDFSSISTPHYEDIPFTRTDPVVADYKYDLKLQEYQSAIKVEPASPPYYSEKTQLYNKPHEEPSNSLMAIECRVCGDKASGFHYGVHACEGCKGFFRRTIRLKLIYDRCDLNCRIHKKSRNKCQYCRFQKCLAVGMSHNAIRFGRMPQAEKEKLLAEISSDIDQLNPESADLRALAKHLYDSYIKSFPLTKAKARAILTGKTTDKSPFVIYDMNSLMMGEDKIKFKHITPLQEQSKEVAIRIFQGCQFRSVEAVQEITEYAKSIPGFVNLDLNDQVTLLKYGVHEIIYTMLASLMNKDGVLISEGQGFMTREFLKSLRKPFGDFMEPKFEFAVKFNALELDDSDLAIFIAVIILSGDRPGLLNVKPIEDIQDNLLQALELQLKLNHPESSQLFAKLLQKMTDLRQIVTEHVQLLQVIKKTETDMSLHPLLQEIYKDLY
Method in brief: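 GeneBLAzer PPARg UAS-bla HEK293H cells were plated, rested 5 h, then exposed to compounds for 17 h at 37C. Beta-lactamase activity was read by LiveBLAzer B/G FRET substrate fluorescence after 1 h at room temperature.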

[4] = target: Peroxisome proliferator-activated receptor gamma (Homo sapiens) (UniProt P37231); assay: qHTS assay to identify small molecule antagonists of the peroxisome proliferator-activated receptor gamma (PPARg) signaling pathway (AID 743191; calls by dose curve; note: series mostly up to about 63 µM; nearly all actives have a fitted effect of over 30% in size)
Method in brief: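 GeneBLAzer PPARg UAS-bla HEK293H cells carrying a UAS-driven beta-lactamase reporter were plated at 3000 cells/well, preincubated 5 h at 37C, then given compound for 17 h at 37C; LiveBLAzer B/G FRET substrate was read after 1 h at room temperature.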

[5] = qHTS assay to identify small molecule antagonists of the peroxisome proliferator-activated receptor gamma (PPARg) signaling pathway - cell viability counter screen (AID 743194); settings: Potency: co-treated with 50 nM rosiglitazone unless noted; note: nearly all actives have a fitted effect of over 55% in size
Method in brief: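 PPARg-UAS-bla HEK293H cells were plated, rested 5 h at 37 C, then treated with compounds plus rosiglitazone (50 nM final) for 17 h at 37 C; viability was then read by CellTiter-Glo luminescence after 30 min at room temperature.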

[6] = qHTS assay for small molecule agonists of the antioxidant response element (ARE) signaling pathway (AID 743202; active = well fitted activation curve with a large enough effect in the signal ratio in the repeat runs, not every such curve was filed as active; the % refers to the signal ratio)
Method in brief: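 Compounds delivered in DMSO to ARE-bla HepG2 cells (2,000 cells/well, pre-incubated 5 h) and left 16 h at 37 C. LiveBLAzer B/G FRET substrate then added for 2 h at RT before fluorescence reading.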

[7] = qHTS assay for small molecule agonists of the antioxidant response element (ARE) signaling pathway - cell viability counter screen (AID 743203; calls by dose curve; note: nearly all actives have a fitted effect of over 55% in size)
Method in brief: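 ARE-bla HepG2 cells were plated, rested 5 h at 37C/5% CO2, then exposed to compounds in DMSO for 16 h. Viability was read as CellTiter-Glo luminescence after 30 min at room temperature, in the same wells as the ARE screen.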

[8] = qHTS assay for small molecule activators of the heat shock response signaling pathway - cell viability counter screen (AID 743209); note: nearly all actives have a fitted effect of over 50% in size
Method in brief: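 HSE-bla HeLa cells plated overnight, then exposed to Tox21 compounds (23 nL in DMSO) for 5 h at 37 C. After the bla reporter read, CellTiter-Glo was added in the same wells and luminescence read after 30 min at room temperature.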

[9] = qHTS assay for small molecule activators of the heat shock response signaling pathway (AID 743210; active = well fitted activation curve with a large enough effect in the signal ratio in the repeat runs, with a control signal flat, not every such curve was filed as active; the % refers to the signal ratio;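 note: HeLa cells with beta-lactamase reporter driven by heat shock elements; series mostly up to about 63 µM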)
Method in brief: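 Reporter gene assay: HeLa cells stably bearing an HSE-bla construct, compound treatment 5 h at 37 C, LiveBLAzer substrate 2.5 h at RT, fluorescence intensity.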

[10] = qHTS assay to identify small molecule agonists of the peroxisome proliferator-activated receptor delta (PPARd) signaling pathway - cell viability counter screen (AID 743211); note: nearly all actives have a fitted effect of over 55% in size
Method in brief: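 Tox21 library compounds, delivered in DMSO, were incubated 17 h with PPARd-bla HEK293H cells; cytotoxicity was taken from CellTiter-Glo luminescence read 30 min after reagent addition.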

[11] = qHTS assay to identify small molecule antagonists of the peroxisome proliferator-activated receptor delta (PPARd) signaling pathway - cell viability counter screen (AID 743213); note: nearly all actives have a fitted effect of over 50% in size
Method in brief: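 PPARd-bla HEK293H cells (3000/well) got compound plus 300 nM L165041 agonist for 17 h at 37 C. Viability in the same wells came from CellTiter-Glo luminescence after 30 min at room temperature.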

[12] = qHTS assay to identify small molecule agonists of the farnesoid-X-receptor (FXR) signaling pathway - cell viability counter screen (AID 743218); note: nearly all actives have a fitted effect of over 45% in size
Method in brief: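 FXR-UAS-bla HEK 293T cells exposed to compounds for 16 h at 37C. Cytotoxicity read in the same wells by CellTiter-Glo luminescence after 30 min at room temperature, following the beta-lactamase FRET read.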

[13] = qHTS assay to identify small molecule antagonists of the farnesoid-X-receptor (FXR) signaling pathway - cell viability counter screen (AID 743221; active = well fitted cell-killing curve with a large enough effect in the repeat runs, not every such curve was filed as active; note: nearly all actives have a fitted effect of over 50% in size)
Method in brief: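 Cytotoxicity is taken from ATP luminescence (CellTiter-Glo, 30 min, room temperature) in FXR-bla HEK 293T cells previously incubated 16 h at 37 C with compound and chenodeoxycholic acid at 50 uM final.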

[14] = target: Vitamin D3 receptor (Homo sapiens) (UniProt P11473); assay: qHTS assay to identify small molecule agonists of the vitamin D receptor (VDR) signaling pathway (AID 743222; calls by dose curve)
Sequence of Vitamin D3 receptor (Homo sapiens) (P11473 whole entry, looked up): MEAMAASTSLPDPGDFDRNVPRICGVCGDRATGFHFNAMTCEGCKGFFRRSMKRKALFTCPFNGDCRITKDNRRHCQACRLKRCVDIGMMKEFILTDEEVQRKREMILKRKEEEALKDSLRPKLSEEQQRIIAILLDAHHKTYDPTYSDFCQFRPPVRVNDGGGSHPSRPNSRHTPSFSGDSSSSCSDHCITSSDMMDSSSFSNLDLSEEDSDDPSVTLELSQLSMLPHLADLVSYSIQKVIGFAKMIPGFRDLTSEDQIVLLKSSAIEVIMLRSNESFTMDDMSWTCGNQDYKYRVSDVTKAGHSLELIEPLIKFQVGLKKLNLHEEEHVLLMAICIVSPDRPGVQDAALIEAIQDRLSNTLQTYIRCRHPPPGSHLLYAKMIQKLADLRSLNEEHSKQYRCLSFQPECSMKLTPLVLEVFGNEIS
Method in brief: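 VDR-bla cells plated 4 h at 37 C, then exposed to compounds for 16 h at 37 C. Beta-lactamase reporter activity measured by fluorescence after 2 h room-temperature loading with LiveBLAzer B/G FRET substrate.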

[15] = target: Vitamin D3 receptor (Homo sapiens) (UniProt P11473); assay: qHTS assay to identify small molecule antagonists of the vitamin D receptor (VDR) signaling pathway (AID 743223; active = well fitted inhibition curve with a large enough effect in the signal ratio in the repeat runs, not every such curve was filed as active; the % refers to the signal ratio)
Method in brief: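 Quantitative HTS in VDR-bla reporter cells stimulated with 1alpha,25-dihydroxyvitamin D3, 3 nM final. Compound exposure 16 h, 37C, 5% CO2. Read-out: beta-lactamase FRET substrate fluorescence, 2 h RT.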

[16] = target: Aryl hydrocarbon receptor (Homo sapiens) (UniProt P35869); assay: qHTS assay to identify small molecule that activate the aryl hydrocarbon receptor (AhR) signaling pathway (AID 743085);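 note: HG2L7.5c1 human HepG2 liver cells with stably integrated DRE-driven firefly reporter; series mostly up to about 70 µM; nearly all actives have a fitted effect of over 15% in size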
Sequence of Aryl hydrocarbon receptor (Homo sapiens) (P35869 whole entry, looked up): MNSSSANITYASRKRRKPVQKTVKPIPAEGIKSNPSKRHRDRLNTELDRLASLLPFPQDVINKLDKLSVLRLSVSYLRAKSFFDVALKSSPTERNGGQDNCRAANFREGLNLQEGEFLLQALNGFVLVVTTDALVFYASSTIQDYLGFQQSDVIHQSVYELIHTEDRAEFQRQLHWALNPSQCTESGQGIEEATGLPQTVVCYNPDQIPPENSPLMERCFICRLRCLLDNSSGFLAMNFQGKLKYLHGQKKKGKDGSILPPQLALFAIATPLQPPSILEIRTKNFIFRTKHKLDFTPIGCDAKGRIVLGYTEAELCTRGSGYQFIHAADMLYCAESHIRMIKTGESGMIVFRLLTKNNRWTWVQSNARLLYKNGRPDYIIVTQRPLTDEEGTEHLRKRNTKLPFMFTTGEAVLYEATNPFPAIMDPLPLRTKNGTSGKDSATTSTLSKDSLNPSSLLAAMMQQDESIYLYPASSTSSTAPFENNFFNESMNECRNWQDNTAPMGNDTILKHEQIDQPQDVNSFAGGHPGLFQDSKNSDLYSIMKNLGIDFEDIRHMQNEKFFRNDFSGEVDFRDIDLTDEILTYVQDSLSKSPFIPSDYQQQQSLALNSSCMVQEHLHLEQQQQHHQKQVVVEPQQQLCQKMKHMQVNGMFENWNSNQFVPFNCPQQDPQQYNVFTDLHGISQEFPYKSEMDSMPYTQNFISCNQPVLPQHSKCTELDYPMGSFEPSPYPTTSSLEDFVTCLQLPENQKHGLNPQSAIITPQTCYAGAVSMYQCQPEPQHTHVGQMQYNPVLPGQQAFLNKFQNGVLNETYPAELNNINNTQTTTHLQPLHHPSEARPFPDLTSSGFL
Method in brief: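 A multiplexed format paired cell viability (CellTiter-Fluor fluorescence) with AhR-dependent luciferase output (ONE-Glo luminescence) in the same wells of HepG2 DRE-luc cells after 24 h compound exposure at 37C.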

[17] = target: Peroxisome proliferator-activated receptor delta (Homo sapiens) (UniProt Q03181); assay: qHTS assay to identify small molecule agonists of the peroxisome proliferator-activated receptor delta (PPARd) signaling pathway (AID 743212; calls by dose curve)
Sequence of Peroxisome proliferator-activated receptor delta (Homo sapiens) (Q03181 whole entry, looked up): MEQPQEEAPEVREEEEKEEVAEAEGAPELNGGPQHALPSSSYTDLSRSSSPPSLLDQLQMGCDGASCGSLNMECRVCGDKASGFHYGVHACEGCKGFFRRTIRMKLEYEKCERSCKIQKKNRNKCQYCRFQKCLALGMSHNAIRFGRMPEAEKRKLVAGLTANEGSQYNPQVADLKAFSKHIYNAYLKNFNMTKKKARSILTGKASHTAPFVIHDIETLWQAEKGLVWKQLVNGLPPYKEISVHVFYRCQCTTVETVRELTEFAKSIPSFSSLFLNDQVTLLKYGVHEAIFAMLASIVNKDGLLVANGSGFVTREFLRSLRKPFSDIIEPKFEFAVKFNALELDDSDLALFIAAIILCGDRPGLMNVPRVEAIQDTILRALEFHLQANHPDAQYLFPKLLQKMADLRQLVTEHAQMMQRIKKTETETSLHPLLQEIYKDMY
Method in brief: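 A PPARd-bla HEK293H line with beta-lactamase under an Upstream Activator Sequence is treated with compounds at 37 C. Substrate loading for 2 h at room temperature precedes the fluorescence measurement.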

[18] = target: Peroxisome proliferator-activated receptor delta (Homo sapiens) (UniProt Q03181); assay: qHTS assay to identify small molecule antagonists of the peroxisome proliferator-activated receptor delta (PPARd) signaling pathway (AID 743215; active = well fitted inhibition curve with a large enough effect in the signal ratio in the repeat runs, not every such curve was filed as active; the % refers to the signal ratio;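 note: cells stimulated with agonist L165041 at 300 nM final during compound exposure; series mostly up to about 62 µM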)
Method in brief: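 PPARd-bla HEK293H cells (UAS-bla reporter) preincubated 5 h, then given compound plus 300 nM final L165041 agonist for 17 h at 37 C. Beta-lactamase activity read by LiveBLAzer B/G FRET substrate fluorescence after 2 h at room temperature.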

[19] = target: Bile acid receptor (Homo sapiens) (UniProt Q96RI1); assay: qHTS assay to identify small molecule antagonists of the farnesoid-X-receptor (FXR) signaling pathway (AID 743217; active = well fitted inhibition curve with a large enough effect in the signal ratio in the repeat runs, not every such curve was filed as active; the % refers to the signal ratio)
Sequence of Bile acid receptor (Homo sapiens) (Q96RI1 whole entry, looked up): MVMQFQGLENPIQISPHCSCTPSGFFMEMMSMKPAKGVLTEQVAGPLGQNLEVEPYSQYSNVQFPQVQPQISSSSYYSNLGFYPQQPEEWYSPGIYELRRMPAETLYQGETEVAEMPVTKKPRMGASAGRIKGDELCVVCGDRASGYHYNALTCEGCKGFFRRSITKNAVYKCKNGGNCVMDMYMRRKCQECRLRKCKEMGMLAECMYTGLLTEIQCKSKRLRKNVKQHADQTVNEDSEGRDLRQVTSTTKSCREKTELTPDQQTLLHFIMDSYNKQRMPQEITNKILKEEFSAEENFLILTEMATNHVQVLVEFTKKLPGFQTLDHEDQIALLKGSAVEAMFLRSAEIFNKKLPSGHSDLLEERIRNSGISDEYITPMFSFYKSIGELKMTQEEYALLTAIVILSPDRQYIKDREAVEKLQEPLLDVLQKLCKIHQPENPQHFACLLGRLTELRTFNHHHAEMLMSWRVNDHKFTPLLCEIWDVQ
Method in brief: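 FXR-UAS-bla HEK 293T cells (beta-lactamase reporter) given compound plus chenodeoxycholic acid (50 uM final), 16 h at 37C. LiveBLAzer B/G FRET substrate added for 2 h at room temperature; fluorescence read.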

[20] = target: Bile acid receptor (Homo sapiens) (UniProt Q96RI1); assay: qHTS assay to identify small molecule agonists of the farnesoid-X-receptor (FXR) signaling pathway (AID 743220; active = well fitted activation curve with a large enough effect in the signal ratio in the repeat runs, not every such curve was filed as active; the % refers to the signal ratio)
Method in brief: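 Beta-lactamase reporter under UAS control in GeneBLAzer FXR HEK 293T cells (5000/well) measured with LiveBLAzer FRET substrate after 2 h at room temperature. Compound exposure lasted 16 h at 37C.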

Measured: Potency

COc1c2ccoc2cc2oc(=O)ccc12
not listed: [16] | [17] | [18] | [19] | [20]
inactive: all other assays above

CC(C)(C)NC[C@H](O)COc1nsnc1N1CCOCC1
not listed: [3] | [4] | [17] | [18] | [19] | [20]
inactive: all other assays above

OCCOCCOCCOCCOCCO
not listed: [3] | [4] | [8] | [16] | [17] | [18] | [19] | [20]
inactive: all other assays above

CC1(C)[C@@H](O[C@H]2O[C@H](C(=O)O)[C@@H](O)[C@H](O)[C@H]2O[C@@H]2O[C@H](C(=O)O)[C@@H](O)[C@H](O)[C@H]2O)CC[C@]2(C)[C@H]3C(=O)C=C4[C@@H]5C[C@@](C)(C(=O)O)CC[C@]5(C)CC[C@@]4(C)[C@]3(C)CC[C@@H]12
not listed: [3] | [4] | [9] | [17] | [18] | [19] | [20]
inactive: all other assays above

CCCCCCC(=O)O
not listed: [3] | [4] | [8] | [13]
inactive: all other assays above

CCCCCCCCC(=O)O
not listed: [3] | [4] | [14] | [15] | [19] | [20]
inactive: all other assays above

CO[Si](CCCNCCN)(OC)OC
not listed: [13] | [16] | [19] | [20]
inactive: all other assays above

NCCNCCNCCN
not listed: [1] | [3] | [4] | [9] | [13] | [16] | [17] | [18]
inactive: all other assays above

CC(=O)OCc1ccc2c(c1)OCO2
not listed: [3] | [4] | [17] | [18]
inactive: all other assays above
